# Assay results as given in PMC7862700, “An all-to-all approach to the identification of sequence-specific readers for epigenetic DNA modifications on cytosine”.
# Experiments:
# Experiment in all cases: DAPPL (digital affinity profiling via proximity ligation, sequencing); 10 mM Tris-HCl pH 7.5, 50 mM NaCl, 1 mM DTT, 4% glycerol, room temperature, 30 min; GST-TFs on glutathione beads, 16-mer random dsDNA library, 0.1% formaldehyde crosslink after washing; high values mean tight binding
# [1] = biological target: T1, FLI1 (Homo sapiens, UniProt Q01543 1-452); details: protein: recombinant; tags: N-terminal GST; dsDNA, one strand shown
# T1 sequence: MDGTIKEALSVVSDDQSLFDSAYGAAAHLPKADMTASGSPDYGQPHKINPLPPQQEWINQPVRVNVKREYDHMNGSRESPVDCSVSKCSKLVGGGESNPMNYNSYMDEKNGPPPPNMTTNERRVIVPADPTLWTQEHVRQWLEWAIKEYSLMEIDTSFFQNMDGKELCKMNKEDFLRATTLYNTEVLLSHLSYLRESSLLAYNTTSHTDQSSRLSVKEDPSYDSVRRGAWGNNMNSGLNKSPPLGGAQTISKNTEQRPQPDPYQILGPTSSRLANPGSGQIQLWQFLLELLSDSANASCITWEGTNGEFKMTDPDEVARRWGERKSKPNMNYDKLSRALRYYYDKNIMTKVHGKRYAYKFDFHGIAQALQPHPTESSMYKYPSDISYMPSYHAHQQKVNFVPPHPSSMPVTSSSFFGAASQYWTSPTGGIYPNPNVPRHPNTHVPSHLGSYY
# Method in brief: (§1)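 GST fusions of human transcription factors were expressed in yeast and captured with glutathione beads. Once given DNA barcodes and pooled alongside a tag-only sample, they were incubated for 30 min at room temperature with 200 nmole of a random double-stranded 16-mer DNA library in Tris/NaCl/DTT/glycerol buffer, then washed, crosslinked (0.1% formaldehyde), proximity-ligated, PCR-amplified and sequenced on an Illumina NextSeq500. The binding signal of each hexamer is its read frequency for a factor divided by its frequency for the tag-only sample.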
# [2] = biological target: T2, ELK1 (Homo sapiens, UniProt P19419 1-428); details: protein: recombinant; tags: N-terminal GST; dsDNA, one strand shown
# T2 sequence: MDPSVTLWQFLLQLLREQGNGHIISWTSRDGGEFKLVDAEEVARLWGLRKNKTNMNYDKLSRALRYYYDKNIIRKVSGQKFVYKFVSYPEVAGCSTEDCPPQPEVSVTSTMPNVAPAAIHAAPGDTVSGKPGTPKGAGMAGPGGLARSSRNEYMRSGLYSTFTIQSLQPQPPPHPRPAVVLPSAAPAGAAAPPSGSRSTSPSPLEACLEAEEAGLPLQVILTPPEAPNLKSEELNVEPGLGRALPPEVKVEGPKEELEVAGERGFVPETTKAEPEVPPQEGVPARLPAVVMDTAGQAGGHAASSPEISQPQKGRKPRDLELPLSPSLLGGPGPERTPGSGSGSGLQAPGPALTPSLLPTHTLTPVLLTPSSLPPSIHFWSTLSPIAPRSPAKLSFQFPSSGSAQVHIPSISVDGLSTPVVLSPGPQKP
# Method in brief: as §1
# [3] = biological target: T3, GABPA (Homo sapiens, UniProt Q06546 1-454); details: protein: recombinant; tags: N-terminal GST; dsDNA, one strand shown
# T3 sequence: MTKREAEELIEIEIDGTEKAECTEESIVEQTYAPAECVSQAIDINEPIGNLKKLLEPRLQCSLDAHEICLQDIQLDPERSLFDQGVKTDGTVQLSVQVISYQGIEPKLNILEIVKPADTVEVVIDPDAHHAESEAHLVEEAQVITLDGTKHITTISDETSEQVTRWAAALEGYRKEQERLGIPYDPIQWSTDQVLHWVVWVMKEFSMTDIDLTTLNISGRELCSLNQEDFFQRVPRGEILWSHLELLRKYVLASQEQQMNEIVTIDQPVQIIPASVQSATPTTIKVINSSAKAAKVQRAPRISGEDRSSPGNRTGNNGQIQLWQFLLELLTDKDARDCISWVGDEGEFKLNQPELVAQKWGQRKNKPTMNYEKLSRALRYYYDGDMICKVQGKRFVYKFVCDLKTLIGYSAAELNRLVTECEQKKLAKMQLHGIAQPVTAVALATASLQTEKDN
# Method in brief: as §1
# [4] = biological target: T4, ERG (Homo sapiens, UniProt P11308 1-479); details: protein: recombinant; tags: N-terminal GST; dsDNA, one strand shown
# T4 sequence: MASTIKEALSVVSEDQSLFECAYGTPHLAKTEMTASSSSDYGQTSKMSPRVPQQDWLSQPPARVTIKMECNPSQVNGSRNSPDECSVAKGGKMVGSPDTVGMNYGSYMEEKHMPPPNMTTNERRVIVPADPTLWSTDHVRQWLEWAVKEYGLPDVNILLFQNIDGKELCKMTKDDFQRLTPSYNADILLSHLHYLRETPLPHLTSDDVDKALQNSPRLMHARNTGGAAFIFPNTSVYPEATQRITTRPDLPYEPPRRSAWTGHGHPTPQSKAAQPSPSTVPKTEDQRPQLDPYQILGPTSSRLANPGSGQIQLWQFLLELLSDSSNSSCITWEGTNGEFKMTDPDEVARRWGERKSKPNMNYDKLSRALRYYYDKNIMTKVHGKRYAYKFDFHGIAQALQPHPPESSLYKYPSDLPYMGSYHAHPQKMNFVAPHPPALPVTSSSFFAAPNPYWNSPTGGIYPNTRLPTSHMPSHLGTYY
# Method in brief: as §1
# [5] = biological target: ELF1 (Homo sapiens, UniProt P32519 1-619); details: protein: recombinant; tags: N-terminal GST; dsDNA, one strand shown
# Method in brief: as §1
# [6] = biological target: T5, EHF (Homo sapiens, UniProt Q9NZC4 1-300); details: protein: recombinant; tags: N-terminal GST; dsDNA, one strand shown
# T5 sequence: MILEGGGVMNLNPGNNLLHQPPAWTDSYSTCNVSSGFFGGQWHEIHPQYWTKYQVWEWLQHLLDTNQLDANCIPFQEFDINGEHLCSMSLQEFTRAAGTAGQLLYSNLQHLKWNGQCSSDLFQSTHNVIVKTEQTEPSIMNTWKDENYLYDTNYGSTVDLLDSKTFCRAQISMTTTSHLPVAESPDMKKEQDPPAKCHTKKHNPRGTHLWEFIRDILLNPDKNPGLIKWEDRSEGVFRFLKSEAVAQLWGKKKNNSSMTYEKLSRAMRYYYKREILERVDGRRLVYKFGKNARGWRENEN
# Method in brief: as §1
# [7] = biological target: SPI1 (Homo sapiens, UniProt P17947 1-270); details: protein: recombinant; tags: N-terminal GST; dsDNA, one strand shown
# Method in brief: as §1
# [8] = biological target: SPIB (Homo sapiens, UniProt Q01892 1-262); details: protein: recombinant; tags: N-terminal GST; dsDNA, one strand shown
# Method in brief: as §1
# [9] = biological target: T6, ELK3 (Homo sapiens, UniProt P41970 1-407); details: protein: recombinant; tags: N-terminal GST; dsDNA, one strand shown
# T6 sequence: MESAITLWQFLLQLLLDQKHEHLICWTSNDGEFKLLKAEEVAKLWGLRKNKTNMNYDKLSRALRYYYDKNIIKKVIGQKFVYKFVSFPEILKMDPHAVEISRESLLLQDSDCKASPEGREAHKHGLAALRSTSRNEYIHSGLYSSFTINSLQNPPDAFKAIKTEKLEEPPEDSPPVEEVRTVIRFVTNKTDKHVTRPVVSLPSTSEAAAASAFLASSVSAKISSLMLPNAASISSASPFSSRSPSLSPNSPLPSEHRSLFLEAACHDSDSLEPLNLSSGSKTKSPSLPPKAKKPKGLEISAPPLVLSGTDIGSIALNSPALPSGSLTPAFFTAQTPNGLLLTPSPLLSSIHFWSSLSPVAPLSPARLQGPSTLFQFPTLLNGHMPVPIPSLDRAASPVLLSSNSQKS
# Method in brief: as §1
# [10] = biological target: T7, FEV (Homo sapiens, UniProt Q99581 1-238); details: protein: recombinant; tags: N-terminal GST; dsDNA, one strand shown
# T7 sequence: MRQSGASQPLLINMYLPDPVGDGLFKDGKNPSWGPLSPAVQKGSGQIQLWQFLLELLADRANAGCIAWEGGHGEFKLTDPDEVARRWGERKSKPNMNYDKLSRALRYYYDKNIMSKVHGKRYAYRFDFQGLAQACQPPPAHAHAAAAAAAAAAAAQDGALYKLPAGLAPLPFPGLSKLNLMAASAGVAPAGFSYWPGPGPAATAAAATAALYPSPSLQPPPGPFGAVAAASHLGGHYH
# Method in brief: as §1
# [11] = biological target: ETV5 (Homo sapiens, UniProt P41161 1-510); details: protein: recombinant; tags: N-terminal GST; dsDNA, one strand shown
# Method in brief: as §1
# [12] = biological target: HSF1 (Homo sapiens, UniProt Q00613 1-529); details: protein: recombinant; tags: N-terminal GST; chain copies: 3; dsDNA, one strand shown
# Method in brief: as §1
# [13] = biological target: T8, SPIC (Homo sapiens, UniProt Q8N5J4 1-248); details: protein: recombinant; tags: N-terminal GST; dsDNA, one strand shown
# T8 sequence: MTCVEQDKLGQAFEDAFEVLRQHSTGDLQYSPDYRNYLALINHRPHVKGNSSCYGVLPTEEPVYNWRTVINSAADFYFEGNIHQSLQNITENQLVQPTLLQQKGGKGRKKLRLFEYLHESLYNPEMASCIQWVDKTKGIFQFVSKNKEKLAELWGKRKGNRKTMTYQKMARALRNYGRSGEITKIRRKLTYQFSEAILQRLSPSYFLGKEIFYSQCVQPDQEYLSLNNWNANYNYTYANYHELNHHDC
# Method in brief: as §1
# [14] = biological target: ELF4 (Homo sapiens, UniProt Q99607 1-663); details: protein: recombinant; tags: N-terminal GST; dsDNA, one strand shown
# Method in brief: as §1
# [15] = biological target: T9, ELK4 (Homo sapiens, UniProt P28324-2 1-405); details: protein: recombinant; tags: N-terminal GST; dsDNA, one strand shown
# T9 sequence: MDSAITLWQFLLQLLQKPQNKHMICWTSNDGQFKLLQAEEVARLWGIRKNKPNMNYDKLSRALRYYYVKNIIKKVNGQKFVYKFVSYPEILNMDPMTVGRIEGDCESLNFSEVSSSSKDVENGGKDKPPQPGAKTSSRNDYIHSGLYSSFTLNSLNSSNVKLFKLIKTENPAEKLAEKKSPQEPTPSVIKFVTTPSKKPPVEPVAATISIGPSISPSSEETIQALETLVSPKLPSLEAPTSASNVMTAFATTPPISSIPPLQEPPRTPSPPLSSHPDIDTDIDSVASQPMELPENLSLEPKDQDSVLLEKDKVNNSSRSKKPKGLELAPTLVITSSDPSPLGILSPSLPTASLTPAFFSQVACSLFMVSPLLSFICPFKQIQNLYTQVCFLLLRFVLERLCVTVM
# Method in brief: as §1
# [16] = biological target: T10, ETV2 (Homo sapiens, UniProt O00321 1-342); details: protein: recombinant; tags: N-terminal GST; dsDNA, one strand shown
# T10 sequence: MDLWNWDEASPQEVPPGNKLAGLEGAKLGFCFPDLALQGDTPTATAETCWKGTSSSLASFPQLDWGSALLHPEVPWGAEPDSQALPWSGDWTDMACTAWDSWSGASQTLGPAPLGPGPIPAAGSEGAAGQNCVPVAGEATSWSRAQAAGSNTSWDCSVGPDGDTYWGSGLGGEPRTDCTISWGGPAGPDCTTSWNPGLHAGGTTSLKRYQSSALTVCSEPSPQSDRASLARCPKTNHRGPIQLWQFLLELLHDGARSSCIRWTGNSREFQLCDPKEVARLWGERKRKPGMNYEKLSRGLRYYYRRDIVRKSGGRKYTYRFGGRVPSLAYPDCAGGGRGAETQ
# Method in brief: as §1
# [17] = biological target: T11, ELF3 (Homo sapiens, UniProt P78545 1-371); details: protein: recombinant; tags: N-terminal GST; dsDNA, one strand shown
# T11 sequence: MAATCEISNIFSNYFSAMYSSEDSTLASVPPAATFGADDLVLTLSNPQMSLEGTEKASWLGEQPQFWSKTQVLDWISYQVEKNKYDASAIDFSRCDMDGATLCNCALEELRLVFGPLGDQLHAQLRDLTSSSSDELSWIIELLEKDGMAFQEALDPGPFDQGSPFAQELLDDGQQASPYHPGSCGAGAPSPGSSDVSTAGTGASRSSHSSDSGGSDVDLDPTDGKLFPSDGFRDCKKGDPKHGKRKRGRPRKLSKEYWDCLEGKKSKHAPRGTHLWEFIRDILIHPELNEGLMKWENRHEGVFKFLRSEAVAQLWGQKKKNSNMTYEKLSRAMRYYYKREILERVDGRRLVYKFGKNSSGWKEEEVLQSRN
# Method in brief: as §1
# [18] = biological target: CRX (Homo sapiens, UniProt O43186 1-299); details: protein: recombinant; tags: N-terminal GST; dsDNA, one strand shown
# Method in brief: as §1
# [19] = biological target: ETV1 (Homo sapiens, UniProt P50549 1-477); details: protein: recombinant; tags: N-terminal GST; dsDNA, one strand shown
# Method in brief: as §1
# Chain of ELF4 (Q99607 whole entry): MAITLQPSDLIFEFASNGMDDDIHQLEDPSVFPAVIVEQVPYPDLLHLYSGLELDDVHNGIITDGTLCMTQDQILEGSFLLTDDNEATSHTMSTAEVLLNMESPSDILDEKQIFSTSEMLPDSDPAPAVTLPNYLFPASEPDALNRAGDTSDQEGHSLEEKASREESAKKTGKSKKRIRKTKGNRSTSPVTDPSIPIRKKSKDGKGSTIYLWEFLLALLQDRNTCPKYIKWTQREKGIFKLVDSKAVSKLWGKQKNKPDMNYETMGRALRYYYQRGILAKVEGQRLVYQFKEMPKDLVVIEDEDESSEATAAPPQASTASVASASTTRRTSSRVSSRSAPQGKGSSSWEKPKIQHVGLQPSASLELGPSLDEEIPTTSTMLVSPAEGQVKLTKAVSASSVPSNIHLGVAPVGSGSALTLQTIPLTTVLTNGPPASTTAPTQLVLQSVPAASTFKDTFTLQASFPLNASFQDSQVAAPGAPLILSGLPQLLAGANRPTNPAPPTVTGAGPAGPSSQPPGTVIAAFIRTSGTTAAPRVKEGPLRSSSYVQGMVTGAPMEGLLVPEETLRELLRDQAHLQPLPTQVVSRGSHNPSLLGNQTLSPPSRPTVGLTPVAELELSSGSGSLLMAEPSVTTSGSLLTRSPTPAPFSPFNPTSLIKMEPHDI
# Chain of HSF1 (Q00613 whole entry): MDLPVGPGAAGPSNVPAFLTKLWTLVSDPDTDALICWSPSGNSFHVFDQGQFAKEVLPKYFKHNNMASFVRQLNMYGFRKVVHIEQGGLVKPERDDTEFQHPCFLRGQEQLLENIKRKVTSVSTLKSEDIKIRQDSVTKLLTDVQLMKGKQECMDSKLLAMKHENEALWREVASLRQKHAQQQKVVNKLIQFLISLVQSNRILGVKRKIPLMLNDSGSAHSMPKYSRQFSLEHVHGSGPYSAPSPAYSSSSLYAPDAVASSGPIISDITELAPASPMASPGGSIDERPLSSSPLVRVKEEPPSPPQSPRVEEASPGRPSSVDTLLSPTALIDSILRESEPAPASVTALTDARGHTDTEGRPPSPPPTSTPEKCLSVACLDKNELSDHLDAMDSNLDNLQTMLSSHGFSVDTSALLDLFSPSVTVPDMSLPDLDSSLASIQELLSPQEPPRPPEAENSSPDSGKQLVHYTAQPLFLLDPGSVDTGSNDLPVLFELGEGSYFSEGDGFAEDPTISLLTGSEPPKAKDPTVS
# Chain of CRX (O43186 whole entry): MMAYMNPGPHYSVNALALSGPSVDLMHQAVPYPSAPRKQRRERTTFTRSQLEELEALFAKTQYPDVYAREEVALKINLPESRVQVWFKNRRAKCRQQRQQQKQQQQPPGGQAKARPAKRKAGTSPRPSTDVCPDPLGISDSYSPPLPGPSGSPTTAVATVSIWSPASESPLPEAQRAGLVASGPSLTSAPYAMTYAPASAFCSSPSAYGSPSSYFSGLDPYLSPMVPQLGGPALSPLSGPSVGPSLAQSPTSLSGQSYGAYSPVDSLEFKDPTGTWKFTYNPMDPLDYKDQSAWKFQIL
# Chain of ETV1 (P50549 whole entry): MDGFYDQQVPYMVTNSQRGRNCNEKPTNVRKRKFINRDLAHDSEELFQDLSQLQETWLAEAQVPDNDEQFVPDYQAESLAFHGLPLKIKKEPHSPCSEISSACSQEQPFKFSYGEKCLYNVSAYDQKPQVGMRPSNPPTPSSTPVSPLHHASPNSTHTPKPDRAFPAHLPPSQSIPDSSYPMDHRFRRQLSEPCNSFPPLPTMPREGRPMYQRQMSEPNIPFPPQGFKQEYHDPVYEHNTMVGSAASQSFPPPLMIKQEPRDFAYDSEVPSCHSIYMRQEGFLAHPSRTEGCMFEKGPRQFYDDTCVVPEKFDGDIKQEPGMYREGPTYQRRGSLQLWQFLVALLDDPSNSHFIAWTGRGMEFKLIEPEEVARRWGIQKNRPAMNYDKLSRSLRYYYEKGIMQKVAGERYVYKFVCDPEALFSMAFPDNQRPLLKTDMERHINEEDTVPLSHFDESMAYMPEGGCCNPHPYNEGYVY
# Chain of SPIB (Q01892 whole entry): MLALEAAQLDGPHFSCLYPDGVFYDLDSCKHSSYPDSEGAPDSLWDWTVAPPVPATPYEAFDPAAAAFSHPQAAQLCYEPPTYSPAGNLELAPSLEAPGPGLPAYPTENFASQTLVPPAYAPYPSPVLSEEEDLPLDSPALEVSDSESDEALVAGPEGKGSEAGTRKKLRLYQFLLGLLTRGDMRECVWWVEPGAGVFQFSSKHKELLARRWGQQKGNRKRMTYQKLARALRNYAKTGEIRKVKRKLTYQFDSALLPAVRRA
# Chain of ETV5 (P41161 whole entry): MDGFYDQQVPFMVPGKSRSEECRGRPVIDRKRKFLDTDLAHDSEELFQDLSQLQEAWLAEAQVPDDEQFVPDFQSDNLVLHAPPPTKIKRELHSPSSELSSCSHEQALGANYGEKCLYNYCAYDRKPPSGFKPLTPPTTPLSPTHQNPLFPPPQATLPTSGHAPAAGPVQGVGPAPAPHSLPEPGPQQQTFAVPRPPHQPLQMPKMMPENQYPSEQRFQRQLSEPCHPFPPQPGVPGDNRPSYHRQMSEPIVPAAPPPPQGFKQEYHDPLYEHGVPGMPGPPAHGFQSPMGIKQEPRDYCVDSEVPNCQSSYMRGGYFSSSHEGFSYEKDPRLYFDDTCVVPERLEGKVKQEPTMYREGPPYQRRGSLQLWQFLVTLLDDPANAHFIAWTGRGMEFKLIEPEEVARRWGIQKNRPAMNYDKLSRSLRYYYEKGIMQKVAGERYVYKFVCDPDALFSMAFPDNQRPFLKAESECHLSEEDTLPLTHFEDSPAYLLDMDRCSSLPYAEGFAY
# Chain of ELF1 (P32519 whole entry): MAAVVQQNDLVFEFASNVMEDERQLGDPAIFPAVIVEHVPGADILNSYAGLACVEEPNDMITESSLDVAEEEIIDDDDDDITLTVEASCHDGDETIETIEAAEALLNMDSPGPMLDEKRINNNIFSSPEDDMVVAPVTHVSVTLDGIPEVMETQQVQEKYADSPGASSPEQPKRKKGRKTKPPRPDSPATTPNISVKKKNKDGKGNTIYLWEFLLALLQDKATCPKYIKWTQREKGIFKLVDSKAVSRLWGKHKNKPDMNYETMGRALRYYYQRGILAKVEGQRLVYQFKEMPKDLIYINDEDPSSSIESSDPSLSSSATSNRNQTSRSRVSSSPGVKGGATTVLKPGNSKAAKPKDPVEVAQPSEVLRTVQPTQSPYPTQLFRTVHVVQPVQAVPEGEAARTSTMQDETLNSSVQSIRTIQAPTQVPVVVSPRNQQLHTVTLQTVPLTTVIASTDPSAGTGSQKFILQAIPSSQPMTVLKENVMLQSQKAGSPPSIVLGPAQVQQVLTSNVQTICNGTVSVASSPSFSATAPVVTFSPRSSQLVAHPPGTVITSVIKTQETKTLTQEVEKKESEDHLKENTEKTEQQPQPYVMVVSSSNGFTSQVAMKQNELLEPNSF
sequence,measurement,setting,value
TACCAC,binding signal,[1],"1.2 fold enrichment (6-mer frequency, TF over GST control)"
same,binding signal,[2],"1.32 fold enrichment (6-mer frequency, TF over GST control)"
same,binding signal,[3],"1.18 fold enrichment (6-mer frequency, TF over GST control)"
same,binding signal,[4],"1.17 fold enrichment (6-mer frequency, TF over GST control)"
same,binding signal,[5],"1.32 fold enrichment (6-mer frequency, TF over GST control)"
same,binding signal,[6],"1.23 fold enrichment (6-mer frequency, TF over GST control)"
same,binding signal,[7],"1.24 fold enrichment (6-mer frequency, TF over GST control)"
same,binding signal,[8],"1.26 fold enrichment (6-mer frequency, TF over GST control)"
same,binding signal,[9],"1.14 fold enrichment (6-mer frequency, TF over GST control)"
same,binding signal,[10],"1.3 fold enrichment (6-mer frequency, TF over GST control)"
same,binding signal,[11],"1.19 fold enrichment (6-mer frequency, TF over GST control)"
same,binding signal,[12],"1.12 fold enrichment (6-mer frequency, TF over GST control)"
same,binding signal,[13],"1.25 fold enrichment (6-mer frequency, TF over GST control)"
same,binding signal,[14],"1.23 fold enrichment (6-mer frequency, TF over GST control)"
same,binding signal,[15],"1.18 fold enrichment (6-mer frequency, TF over GST control)"
same,binding signal,[16],"1.2 fold enrichment (6-mer frequency, TF over GST control)"
same,binding signal,[17],"1.25 fold enrichment (6-mer frequency, TF over GST control)"
same,binding signal,[18],"1.17 fold enrichment (6-mer frequency, TF over GST control)"
same,binding signal,[19],"1.24 fold enrichment (6-mer frequency, TF over GST control)"
